25 compounds from PubChem BioAssay can be followed below.

Experiment [1] in a line: StAR promoter reporter inhibitors, counter-screen for LRH-1 inverse agonist project, cell-based, luminescence, high throughput (AID 651611). The following applies: StAR promoter luciferase reporter counterscreen, at 3.6 µM, active compounds read high. A general note: The purpose of a counterscreen is to sort out artefacts and off-target activity.
Experiment [2] concerns the target Nuclear receptor subfamily 5 group A member 2 (Homo sapiens) (UniProt O00482). In words: LRH-1 (NR5A2) inverse agonists, retest, confirmation, cell-based, luminescence (AID 651613; in the data active = inhibition above about 42%;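 note: HEK293T cells co-transfected with LRH-1 and StAR promoter luciferase reporter; 0% = vehicle wells and 100% = parental cells lacking receptor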). The following applies: cell-based LRH-1 luciferase reporter, inverse agonism; at 3.6 µM; active compounds read high. In general terms: Reporter assays use an easily measured gene product as a stand-in for the process of interest.

For experiment [3], the target named is Steroidogenic factor 1 (Homo sapiens) (UniProt Q13285). In words: SF1 (NR5A1) inverse agonists, counter-screen for LRH-1 inverse agonist project, cell-based, luminescence, high throughput (AID 651614; in the data active = inhibition above about 44%;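 note: cells cotransfected with StAR promoter reporter and SF1 expression vector; 0% = vehicle on cells with receptor and 100% = vehicle on cells lacking receptor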). The following applies: cell-based SF1 luciferase reporter, at 3.6 µM, active compounds read high.
Experiment [4] in a line: VP16 transactivation reporter inhibitors, counter-screen for LRH-1 inverse agonist project, cell-based, luminescence, high throughput (AID 651615; in the data active = inhibition above about 33%). The following applies: Gal4-VP16 luciferase reporter cells, at 3.6 µM, active compounds read high.

A number with no mark means an inactive call. Calls of active or inactive are those of the source. Cut-off read from the data, not from the text of the source, unless noted: active = inhibition above about 28%; inactive = the rest.

Chain of Steroidogenic factor 1 (Homo sapiens) (Q13285 whole entry, looked up, the tested form may be a part): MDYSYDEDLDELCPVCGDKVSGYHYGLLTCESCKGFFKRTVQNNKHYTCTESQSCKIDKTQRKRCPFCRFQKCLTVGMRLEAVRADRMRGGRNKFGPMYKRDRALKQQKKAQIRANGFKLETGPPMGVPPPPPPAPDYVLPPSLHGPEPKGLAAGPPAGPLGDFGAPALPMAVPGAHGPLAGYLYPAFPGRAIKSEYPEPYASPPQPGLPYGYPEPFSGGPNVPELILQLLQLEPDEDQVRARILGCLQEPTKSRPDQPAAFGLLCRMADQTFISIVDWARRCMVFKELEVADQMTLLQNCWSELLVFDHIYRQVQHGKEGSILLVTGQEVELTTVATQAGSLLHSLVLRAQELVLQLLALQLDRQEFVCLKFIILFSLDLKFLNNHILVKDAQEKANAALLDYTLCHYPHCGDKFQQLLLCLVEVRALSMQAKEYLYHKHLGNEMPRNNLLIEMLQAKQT
Chain of Nuclear receptor subfamily 5 group A member 2 (Homo sapiens) (O00482 whole entry, looked up): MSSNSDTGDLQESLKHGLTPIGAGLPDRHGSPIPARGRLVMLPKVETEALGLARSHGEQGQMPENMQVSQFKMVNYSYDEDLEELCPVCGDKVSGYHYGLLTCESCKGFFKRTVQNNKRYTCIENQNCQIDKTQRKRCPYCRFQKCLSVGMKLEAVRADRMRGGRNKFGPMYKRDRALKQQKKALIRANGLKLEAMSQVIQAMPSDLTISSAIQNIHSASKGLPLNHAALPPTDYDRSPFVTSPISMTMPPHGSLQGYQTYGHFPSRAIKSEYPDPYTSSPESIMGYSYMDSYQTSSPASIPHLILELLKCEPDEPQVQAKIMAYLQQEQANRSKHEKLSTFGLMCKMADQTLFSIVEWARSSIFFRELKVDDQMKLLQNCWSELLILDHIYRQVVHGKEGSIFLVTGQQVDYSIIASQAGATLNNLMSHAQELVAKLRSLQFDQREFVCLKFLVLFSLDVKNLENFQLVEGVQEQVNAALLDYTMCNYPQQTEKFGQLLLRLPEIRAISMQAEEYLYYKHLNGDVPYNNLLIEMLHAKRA

For `COc1ccc(NC(=O)CN2C(=O)NC3(CCCc4ccccc43)C2=O)c(OC)c1` (stereo not given), the inhibition (as a rule, the drop in the measured response relative to a control, in per cent) is 12.3% in experiment [1], 50.9% (active) in experiment [2], 42% in experiment [3] and -6.1% in experiment [4].

Consider `CNC(=O)c1nc(C)c(C2(C)CC(c3cccc([N+](=O)[O-])c3)=NO2)s1` (stereo not given), for which the inhibition in experiment [1] is 8.75%; in experiment [2], 27%; in experiment [3] it was 35.6%; in experiment [4], -1.29%.

As for `O=C(CN1C(=O)CCC1=O)Nc1ccc(Br)cc1`, the inhibition is 15.1% in experiment [1], 60.2% (active) in experiment [2], 52.2% (active) in experiment [3] and -3.7% in experiment [4].

With `CS(=O)(=O)c1ccc(Cl)c(NC(=O)Nc2ccccc2)c1`, the inhibition in experiment [1] was -6.75%; in experiment [2], 25.1%; in experiment [3] it was 17.5%; in experiment [4] it was -2.94%.

For the compound `COC(=O)c1ccc(NC(=O)CSc2nc3ncccc3[nH]2)cc1`, the inhibition in experiment [1] was -4.1%; in experiment [2] it was 50.8% (active); in experiment [3] it was 52.6% (active); in experiment [4], -13.4%.

As for `CCOc1ccc(C(C)=O)cc1COC(=O)c1cc([N+](=O)[O-])ccc1N1CCOCC1`, the inhibition in experiment [1] is 15.1%; in experiment [2] it was 58.2% (active); in experiment [3], 55.5% (active); in experiment [4], 7.41%.

As for `O=C(Nc1ccc(Cc2ccncc2)cc1)c1cc(F)c(F)cc1Cl`, the inhibition in experiment [1] was -0.62%; in experiment [2], 44.2% (active); in experiment [3] it was 37.9%; in experiment [4] it was 10.3%.

`CNC(=S)N/N=C/c1cn(Cc2ccc(C)cc2)c2ccccc12`: the inhibition is 2.35% in experiment [1], 46.9% (active) in experiment [2], 46.8% (active) in experiment [3] and 1.56% in experiment [4].

Regarding `CCOc1ccc(CCNC(=O)COC(=O)/C=C/c2ccc(OC(F)F)c(OC)c2)cc1OCC`, the inhibition in experiment [1] is 12.5%; in experiment [2] it was 51.5% (active); in experiment [3], 47.1% (active); in experiment [4], -3.71%.

As to `Cc1ccc(SCC(=O)Nc2ccc(N3CCOCC3)cc2)c(C)c1`, the inhibition in experiment [1] was 16.4%; in experiment [2], 63.3% (active); in experiment [3] it was 56.5% (active); in experiment [4], -1.3%.

Take `O=C(c1ccc([N+](=O)[O-])o1)N1CCc2ccccc21`: the inhibition is -6.72% in experiment [1], 51.8% (active) in experiment [2], 59% (active) in experiment [3] and -36.3% in experiment [4].

For `O=C(COC(=O)c1ccc(Br)o1)Nc1ccc2c(c1)OCCO2`, the inhibition was 22% in experiment [1], 59.4% (active) in experiment [2], 63.1% (active) in experiment [3] and 1.94% in experiment [4].

As for `Cc1cccc2cc(C#N)c(SCC(=O)N3CC(=O)Nc4ccccc43)nc12`, the inhibition was 53.7% (active) in experiment [1], 23.3% in experiment [2], 38.1% in experiment [3] and 38.5% (active) in experiment [4].

For `COc1ccc(S(=O)(=O)N2CCOCC2)cc1N=Nc1sc(N)nc1-c1ccccc1`, the inhibition in experiment [1] was 36.4% (active); in experiment [2] it was 60.7% (active); in experiment [3] it was 66.3% (active); in experiment [4] it was -3.07%.

Consider `COc1cc2oc(-c3ccc(O)cc3)cc(=O)c2c(O)c1OC`, for which the inhibition is 7% in experiment [1], 35.9% in experiment [2], 32.8% in experiment [3] and -45.5% in experiment [4].

As to `S=C1Cc2ccccc2N1`, the inhibition in experiment [1] was 56% (active); in experiment [2], 85.9% (active); in experiment [3], 79.5% (active); in experiment [4] it was 53.3% (active).

With `O=C(c1c(F)c(F)c(F)c(F)c1F)N1CCN(c2cccc(C(F)(F)F)c2)CC1`, the inhibition in experiment [1] was 7.83%; in experiment [2], 49.5% (active); in experiment [3], 44% (active); in experiment [4] it was 11.4%.

For `COc1ccc(S(=O)(=O)N2CCCCC2)cc1NC(=O)c1ccc([N+](=O)[O-])o1`, the inhibition in experiment [1] is 25.8%; in experiment [2], 74.9% (active); in experiment [3] it was 68.1% (active); in experiment [4], 18.6%.

As for `O=C(Nc1ccccn1)c1ccc([N+](=O)[O-])o1`, the inhibition was 14.3% in experiment [1], 58.2% (active) in experiment [2], 59.1% (active) in experiment [3] and -16.1% in experiment [4].

With `O=[N+]([O-])c1cc2ncccc2c2ncccc12`, the inhibition was 42.1% (active) in experiment [1], 56.2% (active) in experiment [2], 53.1% (active) in experiment [3] and -8.8% in experiment [4].

For `O=C(NCc1cccnc1)c1ccc([N+](=O)[O-])o1`, the inhibition in experiment [1] was 16.3%; in experiment [2], 62.7% (active); in experiment [3] it was 63.4% (active); in experiment [4], -3.23%.

On to `COc1ccccc1N1CCN(C(=O)C2c3ccccc3Oc3ccccc32)CC1`, for which the inhibition in experiment [1] was 34.4% (active); in experiment [2], 26%; in experiment [3], 33.4%; in experiment [4] it was 39.4% (active).

For `COc1ccc(NC(=O)CSc2nnc3ccc(-c4cccnc4)nn23)cc1OC`, the inhibition in experiment [1] is 7.32%; in experiment [2], 42.1% (active); in experiment [3], 41.9%; in experiment [4], -8.78%.

`COc1cc(C(=O)NC2CCN(C)CC2)ccc1Nc1ncc2c(n1)N(CCc1ccccc1)CCC(=O)N2C`: the inhibition in experiment [1] was 63.2% (active); in experiment [2], 54.8% (active); in experiment [3], 47.4% (active); in experiment [4], -166%.

With `Cc1nc2ccccc2n1Cc1ccc(Cl)cc1`, the inhibition in experiment [1] was 8.73%; in experiment [2] it was 56.1% (active); in experiment [3] it was 54.1% (active); in experiment [4], 47% (active).
